Screening data (PubChem BioAssay)
Only some compounds are listed: those with a hit (about 10% of all), similar ones and a draw of the others.
3T3 cytotox: Cytotoxic Profiling in NIH 3T3 Cell Line of Diverse Libraries Using Quantitative High-Throughput Screening; NIH 3T3 viability, CellTiter-Glo ATP luminescence, 48-72 h; Potency, µM (doses to about 96.7 µM), for the others: at the top dose activity change, negative = cytotoxicity, actives largely listed as inhibitors; AID 1345082, 2018; hit rate 4.3% among 94,000; note: % is set by controls: 0 for no effect and ±100 for the full control effect; nearly all actives have a fitted effect of over 55% in size
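Cytotoxicity is measured as loss of cellular ATP: NIH 3T3 cells (400/well) are exposed to compound for 48 or 72 hr at 37 °C, then CellTiter-Glo luminescence is imaged after 10 min at room temperature.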
Luciferase inh: Firefly luciferase inhibition profiling of diverse chemical library using quantitative high-throughput screening | Luciferin 4-monooxygenase (Photinus pyralis), P08659 | purified P. pyralis luciferase, luminescence, biochemical | Potency, µM (highest dose often 115 µM), most hits filed as inhibitors | hit rate 2.5% among 76,000 | AID 1347043, 2019; note: % is set by controls: 0 for no effect and ±100 for the full control effect; nearly all actives have a fitted effect of over 65% in size
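Purified P. pyralis luciferase (10nM final) in 50mM Tris acetate pH 7.5, 10mM Mg acetate, 0.01% Tween-20, 0.05% BSA with 10uM D-luciferin and 10uM ATP. Compounds titrated qHTS. Luminescence imaged on CCD.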
GPT2 inh: Primary qHTS assay for inhibitors of Glutamate pyruvate transaminase 2 (GPT2); Recombinant GPT2, coupled pyruvate oxidase/HRP Amplex Red fluorescence; Potency, µM (series often up to 57.7 µM), without a hit: at the top dose activity change, negative = inhibition, hits mostly inhibitors; hit rate 0.25% among 100,000; note: % is set by controls: 0 for no effect and ±100 for the full control effect; nearly all actives have a fitted effect of over 60% in size
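GPT2 10ng/uL, a-KG 250uM, L-Ala 2mM, HEPES pH7.5 + 0.0001% Tween; 30 min RT. Then Amplex mix (PO/HRP/ThPP), 30 min RT dark, fluorescence. AOA 50uM used as positive control.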
hNpr1 antagonist: Natriuretic polypeptide receptor (hNpr1) antagonism - Primary qHTS. Atrial natriuretic peptide receptor 1 (Homo sapiens), P16066. HEK293 hNpr1 GloSensor cGMP, ANP-stimulated luminescence. Potency, µM (series often up to 46.3 µM), inactives show top-dose activity change, negative = inhibition, most hits filed as inhibitors. hit rate 1.6% among 76,000; calls by dose curve; note: % is set by controls: 0 for no effect and ±100 for the full control effect; nearly all actives have a fitted effect of over 60% in size
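Compound pre-incubated 30 min at room temperature on GloSensor-loaded HEK293 cells stably carrying hNpr1 and the pGS-40F cGMP biosensor. Stimulation uses hNppA at 0.1 nM final; luminescence is taken at baseline and 20 min post-agonist.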
HEK cytotox: Cytotoxic Profiling in HEK 293 Cell Line of Diverse Libraries Using Quantitative High-Throughput Screening | HEK 293 viability, ATP luminescence (CellTiter-Glo), 48-72 h | Potency, µM (series often up to 115 µM), without a hit: at the highest dose activity change, negative = cytotoxicity, hits mostly inhibitors | hit rate 6.6% among 94,000 | AID 1345083, 2018; note: % is set by controls: 0 for no effect and ±100 for the full control effect; nearly all actives have a fitted effect of over 60% in size
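250 HEK 293 cells/well; compound by pintool; incubated 48 or 72 hr at 37 degree Celsius; CellTiter-Glo added, 10 min RT, luminescence imaged.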
NPR1 antag cnf: Natriuretic polypeptide receptor (hNpr1) antagonism - Confirmation | shares compounds with hNpr1 antagonist | HEK293 hNpr1 cGMP GloSensor luminescence, ANP-stimulated | Potency, µM (series often up to 57.6 µM), for inactives: at the top dose activity change, negative = inhibition, most hits filed as inhibitors | hit rate 76% among 1,400; calls by dose curve; note: nearly all actives have a fitted effect of over 70% in size
NPR2 antag: Natriuretic polypeptide receptor (hNpr2) antagonism - Subtype selectivity assay; hit rate 67% among 1,400; AID 1347046, 2019; shares compounds with hNpr1 antagonist; HEK293 hNpr2 GloSensor cGMP luminescence, CNP-stimulated; Potency, µM (titrated, usually from 57.6 µM), inactives show top-dose activity change, negative = inhibition, usual class: inhibitors; calls by dose curve; note: nearly all actives have a fitted effect of over 70% in size
FLuc inh counter: Natriuretic polypeptide receptor (hNpr1) antagonism - Confirmation firefly luciferase (FLuc) inhibition counterscreen. purified FLuc enzyme, luminescence, Km substrate. hit rate 0.7% among 1,400. shares compounds with hNpr1 antagonist. Potency, µM (series often up to 57.6 µM), without a hit: top-dose activity change, negative = inhibition, actives largely listed as inhibitors; note: 0% is about no effect
GloSensor ctrl: Natriuretic polypeptide receptor (hNpr1) antagonism - Counterscreen GloSensor control cell line; shares compounds with hNpr1 antagonist; HEK293 GloSensor cGMP, SNP-stimulated, luminescence; Potency, µM (doses to about 57.6 µM), inactives show top-dose activity change, negative = inhibition, actives largely listed as inhibitors; hit rate 69% among 1,400; AID 1347051, 2019; calls by dose curve; note: % is set by controls: 0 for no effect and ±100 for the full control effect; nearly all actives have a fitted effect of over 70% in size
* hit, by the source's call; i = inactive; u = inconclusive; x = no result shown; [ ] = another dose, or the depositor's remark. Unless noted, calls come from the whole dose curve; as a rule, active = well fitted curve in the direction sought with a large enough effect; inconclusive = small, poorly fitted or top-dose-only effect, or another doubt; inactive = no such curve, though single readings can be large; an effect the other way counts as inactive or inconclusive. Potency is the fitted concentration of half-maximal effect.

SMILES | 3T3 cytotox | Luciferase inh | GPT2 inh | hNpr1 antagonist | HEK cytotox | NPR1 antag cnf | NPR2 antag | FLuc inh counter | GloSensor ctrl
CN(Cc1cnccn1)C(=O)CC(c1ccccc1)c1ccccc1Cl (stereo unspecified) | -6% | i | i | 1% | u | x | x | x | x
Cc1ccc(C(=O)N2CCN(c3cc(-c4ccc(Cl)cc4)[nH]n3)CC2)cc1F | u | i | i | 18µM* | u | 27µM* | 22µM* | 1% | 24µM*
COCCN1CCC2(C1)CN(C)c1ccc(C(=O)NCCOc3ccccc3)cc12 (stereo unspecified) | u | i | 0%[88.5 µM] | -6%[70.6 µM] | u | x | x | x | x
CC(=O)Nc1ccc(S(=O)(=O)N[C@H]2CO[C@H]3[C@@H]2OC[C@H]3OC(=O)Nc2cccc3ccccc23)cc1 | u | i | -5% | -28% | -20% | -3% | -2% | -3% | -1%
O=C(Nc1ccc(Cl)cc1)c1nc2c(o1)CCN(Cc1ccccc1)CC2 | u | i | -24%[88.5 µM] | 4µM* | u | 11µM* | 9.9µM* | u | 7.9µM*
CC1=C[C@@H](CN2CCOCC2)[C@H](C(C)C)C[C@H]1Cc1nnc(-c2ccc(N(C)C)cc2)o1 | u | i | -20% | -26% | u | x | x | x | x
CN(C)c1nc2c(c(=O)[nH]1)CCN(Cc1ccc(Br)cc1)CC2 | i | i | i | -2% | 4% | x | x | x | x
Cc1cc(C(=O)N2CC(N(CC(C)C)C3CCOCC3)C2)nn1C | -10% | i | i | -14% | -4% | x | x | x | x
Cc1ccc(NC(=O)CN2C(=O)NC(c3ccc(Cl)cc3)C3=C2COC3=O)c(Cl)c1 (stereo unspecified) | u | i | 0% | u | 45µM* | u | -28% | 4% | -20%
COc1ccc(CC(=O)NC2CCN(c3cc(-c4ccc(Cl)cc4)[nH]n3)C2)cc1OC (stereo unspecified) | u | i | u | 10µM* | u | 19µM* | 22µM* | -2% | 11µM*
CC1=NS(=O)(=O)N(C)C=C1C(=O)OCc1nc(C2CCCCC2)no1 | u | i | i | 13µM* | -25% | 22µM* | u | -8% | 17µM*
O=C(NC1CCCC1)N1CC(Oc2cccc(-c3nc(-c4ccccc4)no3)c2)C1 | u | i | i | 1% | u | x | x | x | x
COCC(NC(=O)c1ccc2nc(C3CCCCC3)oc2c1)c1ccnn1C (stereo unspecified) | -24% | i | -3% | u | u | -29% | u | 5% | -9%
Cc1nn(-c2ccc(C(C)(C)C)cc2)c(C)c1[C@@H]1C=C[C@@H](NC(=O)Nc2ccccc2)C1 | u | i | -3%[88.5 µM] | -21%[70.6 µM] | u | x | x | x | x
